Measured values as given in PubChem BioAssay (NCI).
About 79,000 compounds went through this panel and 15% of them were active in at least one assay; those are over-represented in the sample as a whole. The source made the active and inactive calls. Rule as the data show it: active = growth inhibition above about 70%; inactive = the rest.

How the values were obtained:
[1] = NCI Yeast Anticancer Drug Screen. Data for the rad52 strain (AID 147);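 also: 0% = growth of vehicle-treated control cultures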; conditions: S. cerevisiae rad52 mutant growth inhibition, hits give high values
Method in brief: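 Read-out: growth inhibition versus vehicle-treated controls. Cells were a DNA repair-deficient yeast strain treated with compounds.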

[2] = NCI Yeast Anticancer Drug Screen. Data for the wt1 strain (AID 149);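 also: 0% = growth of vehicle-treated wt1 cultures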; conditions: S. cerevisiae wt1 strain (SPY 50644) growth inhibition, hits give high values
Method in brief: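 Vehicle-normalised growth inhibition; strain wt1; compound exposure.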

[3] = NCI Yeast Anticancer Drug Screen. Data for the rad50EPP+ strain (AID 151);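 also: 0% = growth of vehicle-treated control cultures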; conditions: S. cerevisiae rad50 mutant strain, hits give high values
Method in brief: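 Growth inhibition read against vehicle controls in rad50EPP+ yeast, a strain altered in DNA damage repair, after compound exposure.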

[4] = NCI Yeast Anticancer Drug Screen. Data for the mgt1 strain (AID 153); conditions: S. cerevisiae mgt1 mutant growth inhibition, hits give high values
Method in brief: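 mgt1 yeast grown with test compound; read-out is growth inhibition versus vehicle-treated cultures.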

[5] = NCI Yeast Anticancer Drug Screen. Data for the rad50 strain (AID 155);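 also: 0% = growth of vehicle-only cultures of the same strain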; conditions: S. cerevisiae rad50 strain growth inhibition, hits give high values
Method in brief: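 A DNA repair-deficient yeast mutant serves as the test organism; compound-induced growth inhibition is calculated against vehicle-treated cells.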

[6] = NCI Yeast Anticancer Drug Screen. Data for the mec2-1 strain (AID 157); conditions: S. cerevisiae mec2-1 strain, hits give high values
Method in brief: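 Yeast mec2-1 mutant treated with compound. Readout: growth inhibition vs vehicle controls.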

[7] = NCI Yeast Anticancer Drug Screen. Data for the rad14 strain (AID 159);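 also: 0% = growth of vehicle-treated control cultures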; conditions: S. cerevisiae rad14 strain growth inhibition, hits give high values
Method in brief: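 Vehicle-treated cultures served as the baseline for growth inhibition of a DNA repair-mutant yeast strain exposed to each compound.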

[8] = NCI Yeast Anticancer Drug Screen. Data for the sgs1 mgt1 strain (AID 161);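 also: 0% = growth of cultures given vehicle only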; conditions: S. cerevisiae sgs1 mgt1 strain, hits give high values
Method in brief: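 Inhibition of yeast growth, normalised to vehicle-treated controls, is reported for a strain bearing genetic alterations in DNA damage repair.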

[9] = NCI Yeast Anticancer Drug Screen. Data for the CLN2oe strain (AID 163);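 also: 0% = growth of vehicle-only control cultures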; conditions: S. cerevisiae CLN2oe strain, hits give high values
Method in brief: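 Read-out: yeast growth inhibition, expressed relative to vehicle-only controls. The strain bears an engineered cell-cycle alteration.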

[10] = NCI Yeast Anticancer Drug Screen. Data for the cln2 rad14 strain (AID 165);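 also: 0% = growth equal to vehicle treated cultures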; conditions: S. cerevisiae cln2 rad14 strain, hits give high values
Method in brief: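 cln2 rad14 yeast strain; compound exposure; growth inhibition read vs vehicle controls.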

[11] = NCI Yeast Anticancer Drug Screen. Data for the bub3 strain (AID 167); conditions: S. cerevisiae bub3 mutant strain, hits give high values
Method in brief: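 Inhibition values come from growth of compound-treated mutant yeast normalised to vehicle-treated controls.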

[12] = NCI Yeast Anticancer Drug Screen. Data for the wt2 strain (AID 169);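 also: 0% = growth of vehicle-treated yeast cultures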; conditions: S. cerevisiae wt2 strain growth inhibition, hits give high values
Method in brief: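 Read-out: growth inhibition versus vehicle-treated control cultures after compound exposure of the yeast strain.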

[13] = NCI Yeast Anticancer Drug Screen. Data for the mlh1 strain (AID 171);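 also: 0% = growth of vehicle-treated control cultures of the same strain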; conditions: S. cerevisiae mlh1 strain growth inhibition, hits give high values
Method in brief: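 Read-out: growth inhibition versus vehicle controls. Strain: engineered yeast with a defined DNA repair or cell cycle defect, compound-treated.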

[14] = NCI Yeast Anticancer Drug Screen. Data for the sgs1 strain (AID 173);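 also: 0% = growth of vehicle-only control cultures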; conditions: S. cerevisiae sgs1 mutant, hits give high values
Method in brief: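 Read-out: yeast growth inhibition relative to vehicle controls, following compound exposure of a strain with a defined DNA repair/cell cycle alteration.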

[15] = NCI Yeast Anticancer Drug Screen. Data for the mlh1 rad18 strain (AID 175); conditions: S. cerevisiae mlh1 rad18 strain growth inhibition, hits give high values
Method in brief: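 Yeast w/ defined DNA-repair lesions; compound exposure; growth vs vehicle controls → % inhibition.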

[16] = NCI Yeast Anticancer Drug Screen. Data for the rad18 strain (AID 177); conditions: S. cerevisiae rad18 mutant growth inhibition, hits give high values
Method in brief: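 Readout: growth inhibition vs vehicle controls. Cells: genetically altered yeast strain, DNA repair defect.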

[17] = at 5.0 µM (retest, dose inferred, filed as 0.5)
[18] = at 50.0 µM (retest, dose inferred, filed as 5.0)

Measured: growth inhibition

NNC(=S)Nc1cccc2ccccc12
inactive: [1]; at 1.2 µM -10% | [1]; at 3.7 µM -35% | [1]; at 11.0 µM -29% | [1]; at 33.0 µM 8% | [1]; at 100.0 µM 20% | [2]; at 1.2 µM -21% | [2]; at 3.7 µM -17% | [2]; at 11.0 µM -24% | [2]; at 33.0 µM -7% | [2]; at 100.0 µM 7% | [3]; at 1.2 µM -48% | [3]; at 3.7 µM -52% | [3]; at 11.0 µM -54% | [3]; at 33.0 µM -45% | [3]; at 100.0 µM 4% | [4]; at 1.2 µM -16% | [4]; at 3.7 µM -45% | [4]; at 11.0 µM -23% | [4]; at 33.0 µM -7% | [4]; at 100.0 µM 60% | [5]; at 1.2 µM -31% | [5]; at 3.7 µM -26% | [5]; [17] 45% | [5]; at 11.0 µM -31% | [5]; at 33.0 µM -6% | [5]; [18] 35% | [5]; at 50.0 µM 23.6% | [5]; at 100.0 µM 43% | [6]; at 1.2 µM -16% | [6]; at 3.7 µM -41% | [6]; [17] 60% | [6]; at 11.0 µM -20% | [6]; at 33.0 µM -9% | [6]; at 50.0 µM 23.8% | [6]; at 100.0 µM 12% | [7]; at 1.2 µM -14% | [7]; at 3.7 µM -33% | [7]; at 11.0 µM -50% | [7]; at 33.0 µM -32% | [7]; at 100.0 µM 28% | [8]; [17] -11% | [8]; [18] 54% | [9]; at 1.2 µM 5% | [9]; at 3.7 µM -3% | [9]; at 11.0 µM 2% | [9]; at 33.0 µM 3% | [9]; at 100.0 µM 27% | [10]; [17] 31% | [10]; [18] 67% | [11]; at 1.2 µM -6% | [11]; at 3.7 µM -9% | [11]; [17] 36% | [11]; at 11.0 µM -15% | [11]; at 33.0 µM 13% | [11]; [18] 59% | [11]; at 100.0 µM 55% | [12]; at 1.2 µM -40% | [12]; at 3.7 µM -36% | [12]; at 11.0 µM -33% | [12]; at 33.0 µM -16% | [12]; at 100.0 µM 17% | [13]; at 1.2 µM -37% | [13]; at 3.7 µM -38% | [13]; at 11.0 µM -29% | [13]; at 33.0 µM -13% | [13]; at 100.0 µM 48% | [14]; at 1.2 µM -14% | [14]; at 3.7 µM -33% | [14]; at 11.0 µM -19% | [14]; at 33.0 µM -8% | [14]; at 100.0 µM 37% | [15]; [17] 40% | [15]; [18] 62% | [15]; at 50.0 µM 49.2% | [16]; at 1.2 µM -32% | [16]; at 3.7 µM -39% | [16]; at 11.0 µM -21% | [16]; at 33.0 µM 2% | [16]; at 100.0 µM 18%
active: [6]; [18] 78%
